Source: PubChem BioAssay (EPA / NIEHS)
Records with an inconclusive call do not appear. Calls of active or inactive are those of the source. How the source made its calls: active means hit-call score of the fitted dose curve at least 0.9, where 1 is the maximum; inconclusive means response in the unintended direction; inactive means score below 0.9.

Assay: Tanguay_ZF_120hpf_PFIN_legacy: (Legacy) Oregon State University Tanguay Lab 120 Hour Post-fertilization zebrafish Assay for Pectoral Fin Malformation (AID 2283648);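 further: each larva judged yes or no for fin defect by brightfield with dead larvae skipped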
Procedure: Tanguay_ZF_120hpf_legacy is a whole embryo, multiplexed endpoint assay using zebrafish larvae exposed for 120 hours post fertilization on a 96-well plate.Tanguay_ZF_120hpf_PFIN_legacy is one of one assay component(s) measured or calculated from the Tanguay_ZF_120hpf_legacy assay. It is designed to make measurements of zebrafish development as detected with brightfield microscopy of developing zebrafish embryos.Data from the assay component Tanguay_ZF_120hpf_PFIN_legacy was analyzed into 1 assay endpoints. This assay endpoint, Tanguay_ZF_120hpf_PFIN_legacy, was analyzed in the positive analysis fitting direction relative to DMSO as the negative control and baseline of activity. Using a type of morphology reporter, gain-of-signal activity can be used to understand changes in developmentals as they relate to the whole embryo. To generalize the intended target to other relatable targets, this assay endpoint is annotated to the zebrafish development intended target family, where the subfamily is pectoral fin morphogenesis.
Zebrafish husbandry: Tropical 5D wild-type adult zebrafish were housed in at an approximate density of 1000 per 100 gallon tank at the Sinnhuber Aquatic Research Laboratory, Oregon State University, Corvallis, OR. Each tank was kept at standard laboratory conditions of 28C on a 14-h light/10-h dark photoperiod in fish water consisting of reverse osmosis water supplemented with a commercially available salt (Instant Ocean). Spawning funnels were placed into the tanks the night prior, and embryos were collected and staged. To increase bioavailability, the chorion was enzymatically removed using pronase (63.6mg/ml, >/= 3.5U/mg, Sigma-Aldrich: P5147) at 4 hours post fertilization (hpf) using a custom automated dechorionator.Chemical exposures: Six hpf dechorionated embryos were placed 1 embryo per well in a 96-well plate prefilled with 90 ul of EM using automated embryo placement systems (AEPS). Ten microliters of each row of dilution plate 2 was added to 2 exposure plates. The final DMSO concentration used was 0.64% (vol/vol). Thirty-two embryos were also exposed to 5uM trimethyltin chloride (positive control). Plates were sealed to prevent evaporation and foil covered to reduce light exposure and kept in a 28C incubator. Embryos were statically exposed until 120 hpf. At 24 hpf, embryos were assessed for photomotor response using a custom photomotor response analysis tool (PRAT) and for developmental toxicity endpoints (MO24: mortality at 24 hpf, DP: developmental progression, SM: spontaneous movement, and NC: notochord distortion). At 120 hpf, locomotor activity was measured using Viewpoint Zebralab and assessed for 18 endpoints. Zebrafish acquisition and analysis program (ZAAP), a custom program designed to inventory, acquire, and manage zebrafish data, was used to collect developmental endpoints as either present or absent (i.e., binary responses were recorded). If mortality occurred for an embryo (at either 24 or 120 hpf), the non-mortality endpoints were not measured.

SMILES | outcome
COc1ccccc1N | inactive
N#Cc1cccnc1 | inactive
Cc1cc(C)cc(C)c1 | inactive
Clc1cccc(Cl)c1 | inactive
CCCCCCCCCCCCc1cccc(S(=O)(=O)O)c1 | inactive
Oc1cc(Cl)c(Cl)cc1Cl | inactive
Clc1cccc(Cl)c1Cl | inactive
CC(C)(C)c1ccccc1O | inactive
Oc1c(Cl)cc(Cl)cc1Cl | inactive
O=C(N[C@H]1CN2CCC1CC2)c1ccc2c(c1)OCCO2 | inactive
OCCN(CCO)CCO | inactive
CN(C)C(=S)S | inactive
